Experimental data from the supplement of paper PMC10849652.
About 7,900 targets were measured; listed, in parts, are those with a hit and a random draw of the rest. About 0.6% of all pairs of compound and target were hits. Unmarked numbers belong to inactive results.

Columns and labels:
Test in all cases: log2 fold change, soluble protein after heating vs DMSO (PISA); higher = thermal stabilisation; K562 cells, 10 uM, 30 min; active = over 0.2 and 3.5 SD of the protein, either way, in both replicates (recomputed)
saracatinib = compound: CN1CCN(CCOc2cc(OC3CCOCC3)c3c(Nc4c(Cl)ccc5c4OCO5)ncnc3c2)CC1 [saracatinib]
Outline: (§1)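 Aliquots of K562 cells (2×10^6 cells/mL) treated with 10 μM compound for 30 min were heated for 3 min over 48°C-58°C. After pooling and extraction in PBS with 0.5% NP-40 at 4°C, soluble protein from a 21,000xg, 90 min spin was quantified by TMTpro 16plex LC-MS/MS with channel sums equalised. Thermal stability is expressed against control samples, from duplicates, as a log2 fold change.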

sotrastaurin = compound: CN1CCN(c2nc(C3=C(c4c[nH]c5ccccc45)C(=O)NC3=O)c3ccccc3n2)CC1 [sotrastaurin]
Outline: as §1

alvocidib = compound: CN1CC[C@H](c2c(O)cc(O)c3c(=O)cc(-c4ccccc4Cl)oc23)[C@H](O)C1 [alvocidib]
Outline: as §1

Tubastatin A = compound: CN1CCc2c(c3ccccc3n2Cc2ccc(C(=O)NO)cc2)C1 [Tubastatin A]
Outline: as §1

[1] = compound: CNC(=O)C1=CC=CC=C1NC2=NC(=NC=C2Cl)NC3=C(C=C(C=C3)N4CCOCC4)OC
Outline: as §1

defactinib = compound: CNC(=O)c1ccc(Nc2ncc(C(F)(F)F)c(NCc3nccnc3N(C)S(C)(=O)=O)n2)cc1 [defactinib]
Outline: as §1

rucaparib = compound: CNCc1ccc(-c2[nH]c3cc(F)cc4c3c2CCNC4=O)cc1 [rucaparib]
Outline: as §1

[2] = compound: CNc1nc(-c2ccc3c(N)n[nH]c3c2)cc(N2C[C@@H](C(=O)NC3CCCCC3)CC[C@H]2C)n1
Outline: as §1

encorafenib = compound: COC(=O)N[C@@H](C)CNc1nccc(-c2cn(C(C)C)nc2-c2cc(Cl)cc(NS(C)(=O)=O)c2F)n1 [encorafenib]
Outline: as §1

[3] = compound: COC(=O)[C@H](CCSC)NC(=O)C1=C(C=C(C=C1)NC[C@H](CS)N)C2=CC=CC=C2
Outline: as §1

[4] = compound: COC1=CC=C(C=C1)CN2C=CC3=C2C=C(C=C3)C(=O)NO
Outline: as §1

filanesib = compound: CON(C)C(=O)N1N=C(c2cc(F)ccc2F)S[C@@]1(CCCN)c1ccccc1 [filanesib]
Outline: as §1

zotarolimus = compound: CO[C@H]1C[C@@H]2CC[C@@H](C)[C@@](O)(O2)C(=O)C(=O)N2CCCC[C@H]2C(=O)O[C@H]([C@H](C)C[C@@H]2CC[C@H](n3cnnn3)[C@H](OC)C2)CC(=O)[C@H](C)/C=C(\C)[C@@H](O)[C@@H](OC)C(=O)[C@H](C)C[C@H](C)/C=C/C=C/C=C/1C [zotarolimus]
Outline: as §1

idasanutlin = compound: COc1cc(C(=O)O)ccc1NC(=O)[C@@H]1N[C@@H](CC(C)(C)C)[C@](C#N)(c2ccc(Cl)cc2F)[C@H]1c1cccc(Cl)c1F [idasanutlin]
Outline: as §1

alisertib = compound: COc1cc(Nc2ncc3c(n2)-c2ccc(Cl)cc2C(c2c(F)cccc2OC)=NC3)ccc1C(=O)O [alisertib]
Outline: as §1

[5] = compound: COc1cc2nc(-c3cc(F)ccc3O)nc(N[C@@H]3CNC[C@H]3C(C)(C)O)c2cc1OC
Outline: as §1

gefitinib = compound: COc1cc2ncnc(Nc3ccc(F)c(Cl)c3)c2cc1OCCCN1CCOCC1 [gefitinib]
Outline: as §1

[6] = compound: COc1cccc2cc(-c3nc([C@H]4CC[C@H](C(=O)O)CC4)n4ncnc(N)c34)[nH]c12
Outline: as §1

lapatinib = compound: CS(=O)(=O)CCNCc1ccc(-c2ccc3ncnc(Nc4ccc(OCc5cccc(F)c5)c(Cl)c4)c3c2)o1 [lapatinib]
Outline: as §1

pictilisib = compound: CS(=O)(=O)N1CCN(Cc2cc3nc(-c4cccc5[nH]ncc45)nc(N4CCOCC4)c3s2)CC1 [pictilisib]
Outline: as §1

Chain of UniProt O43237 (O43237 whole entry, looked up): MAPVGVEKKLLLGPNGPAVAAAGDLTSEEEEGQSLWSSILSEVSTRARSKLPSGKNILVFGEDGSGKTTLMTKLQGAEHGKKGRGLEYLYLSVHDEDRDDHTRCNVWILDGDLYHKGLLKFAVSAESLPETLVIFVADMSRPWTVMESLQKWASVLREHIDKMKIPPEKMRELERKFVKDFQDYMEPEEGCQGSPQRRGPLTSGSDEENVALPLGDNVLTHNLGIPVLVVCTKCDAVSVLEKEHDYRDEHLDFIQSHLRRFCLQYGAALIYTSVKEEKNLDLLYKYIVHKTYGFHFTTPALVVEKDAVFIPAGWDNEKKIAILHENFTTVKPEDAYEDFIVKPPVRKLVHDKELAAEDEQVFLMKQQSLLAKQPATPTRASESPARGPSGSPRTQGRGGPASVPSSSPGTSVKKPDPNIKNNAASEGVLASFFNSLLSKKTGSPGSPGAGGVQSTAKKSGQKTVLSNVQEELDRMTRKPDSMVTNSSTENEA
Chain of UniProt Q0VG06 (Q0VG06 whole entry, looked up): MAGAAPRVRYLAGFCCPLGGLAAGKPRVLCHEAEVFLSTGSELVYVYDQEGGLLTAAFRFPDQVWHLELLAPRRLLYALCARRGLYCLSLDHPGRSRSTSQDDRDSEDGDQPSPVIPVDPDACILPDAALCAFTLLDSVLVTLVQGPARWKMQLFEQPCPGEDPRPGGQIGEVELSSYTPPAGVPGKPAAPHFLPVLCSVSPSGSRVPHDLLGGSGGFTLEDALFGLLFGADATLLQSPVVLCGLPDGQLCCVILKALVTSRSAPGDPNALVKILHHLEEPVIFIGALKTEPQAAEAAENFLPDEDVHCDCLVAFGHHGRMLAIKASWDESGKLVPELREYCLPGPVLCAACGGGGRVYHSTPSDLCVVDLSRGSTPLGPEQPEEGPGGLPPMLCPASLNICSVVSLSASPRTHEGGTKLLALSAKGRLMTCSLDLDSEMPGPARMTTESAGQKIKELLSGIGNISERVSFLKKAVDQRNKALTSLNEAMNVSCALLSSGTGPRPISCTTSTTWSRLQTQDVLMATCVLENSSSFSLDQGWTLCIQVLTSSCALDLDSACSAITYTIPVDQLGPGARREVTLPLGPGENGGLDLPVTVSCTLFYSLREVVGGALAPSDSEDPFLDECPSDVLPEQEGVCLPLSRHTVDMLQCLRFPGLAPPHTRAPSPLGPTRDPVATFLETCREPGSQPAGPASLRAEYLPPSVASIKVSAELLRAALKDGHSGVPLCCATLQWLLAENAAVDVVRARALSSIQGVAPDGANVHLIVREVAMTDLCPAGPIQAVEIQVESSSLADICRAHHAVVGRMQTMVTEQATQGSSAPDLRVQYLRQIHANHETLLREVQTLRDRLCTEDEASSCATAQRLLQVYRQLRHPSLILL
Chain of UniProt Q9NV70 (Q9NV70 whole entry, looked up): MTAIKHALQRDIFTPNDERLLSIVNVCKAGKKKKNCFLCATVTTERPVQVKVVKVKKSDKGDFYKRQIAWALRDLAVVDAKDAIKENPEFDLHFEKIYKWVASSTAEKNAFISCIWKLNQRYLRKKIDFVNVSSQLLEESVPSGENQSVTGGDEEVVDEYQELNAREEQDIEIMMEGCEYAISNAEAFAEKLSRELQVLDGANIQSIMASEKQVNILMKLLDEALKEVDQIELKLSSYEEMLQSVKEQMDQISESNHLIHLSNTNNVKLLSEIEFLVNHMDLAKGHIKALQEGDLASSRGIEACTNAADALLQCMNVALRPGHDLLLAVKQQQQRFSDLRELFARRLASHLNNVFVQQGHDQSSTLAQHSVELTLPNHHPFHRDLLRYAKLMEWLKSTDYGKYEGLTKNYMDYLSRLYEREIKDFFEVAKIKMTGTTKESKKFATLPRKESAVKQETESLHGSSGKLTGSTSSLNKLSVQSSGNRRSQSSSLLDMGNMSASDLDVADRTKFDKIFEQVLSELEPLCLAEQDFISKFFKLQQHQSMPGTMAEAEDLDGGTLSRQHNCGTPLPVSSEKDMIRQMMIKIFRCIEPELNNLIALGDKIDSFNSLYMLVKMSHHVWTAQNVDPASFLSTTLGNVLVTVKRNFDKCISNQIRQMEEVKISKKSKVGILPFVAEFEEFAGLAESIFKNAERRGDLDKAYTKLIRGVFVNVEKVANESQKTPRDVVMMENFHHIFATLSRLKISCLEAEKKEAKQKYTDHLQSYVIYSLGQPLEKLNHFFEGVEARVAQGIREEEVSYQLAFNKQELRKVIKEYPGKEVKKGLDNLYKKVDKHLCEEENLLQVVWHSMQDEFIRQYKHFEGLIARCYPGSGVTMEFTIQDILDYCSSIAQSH
Chain of UniProt Q04637 (Q04637 whole entry, looked up): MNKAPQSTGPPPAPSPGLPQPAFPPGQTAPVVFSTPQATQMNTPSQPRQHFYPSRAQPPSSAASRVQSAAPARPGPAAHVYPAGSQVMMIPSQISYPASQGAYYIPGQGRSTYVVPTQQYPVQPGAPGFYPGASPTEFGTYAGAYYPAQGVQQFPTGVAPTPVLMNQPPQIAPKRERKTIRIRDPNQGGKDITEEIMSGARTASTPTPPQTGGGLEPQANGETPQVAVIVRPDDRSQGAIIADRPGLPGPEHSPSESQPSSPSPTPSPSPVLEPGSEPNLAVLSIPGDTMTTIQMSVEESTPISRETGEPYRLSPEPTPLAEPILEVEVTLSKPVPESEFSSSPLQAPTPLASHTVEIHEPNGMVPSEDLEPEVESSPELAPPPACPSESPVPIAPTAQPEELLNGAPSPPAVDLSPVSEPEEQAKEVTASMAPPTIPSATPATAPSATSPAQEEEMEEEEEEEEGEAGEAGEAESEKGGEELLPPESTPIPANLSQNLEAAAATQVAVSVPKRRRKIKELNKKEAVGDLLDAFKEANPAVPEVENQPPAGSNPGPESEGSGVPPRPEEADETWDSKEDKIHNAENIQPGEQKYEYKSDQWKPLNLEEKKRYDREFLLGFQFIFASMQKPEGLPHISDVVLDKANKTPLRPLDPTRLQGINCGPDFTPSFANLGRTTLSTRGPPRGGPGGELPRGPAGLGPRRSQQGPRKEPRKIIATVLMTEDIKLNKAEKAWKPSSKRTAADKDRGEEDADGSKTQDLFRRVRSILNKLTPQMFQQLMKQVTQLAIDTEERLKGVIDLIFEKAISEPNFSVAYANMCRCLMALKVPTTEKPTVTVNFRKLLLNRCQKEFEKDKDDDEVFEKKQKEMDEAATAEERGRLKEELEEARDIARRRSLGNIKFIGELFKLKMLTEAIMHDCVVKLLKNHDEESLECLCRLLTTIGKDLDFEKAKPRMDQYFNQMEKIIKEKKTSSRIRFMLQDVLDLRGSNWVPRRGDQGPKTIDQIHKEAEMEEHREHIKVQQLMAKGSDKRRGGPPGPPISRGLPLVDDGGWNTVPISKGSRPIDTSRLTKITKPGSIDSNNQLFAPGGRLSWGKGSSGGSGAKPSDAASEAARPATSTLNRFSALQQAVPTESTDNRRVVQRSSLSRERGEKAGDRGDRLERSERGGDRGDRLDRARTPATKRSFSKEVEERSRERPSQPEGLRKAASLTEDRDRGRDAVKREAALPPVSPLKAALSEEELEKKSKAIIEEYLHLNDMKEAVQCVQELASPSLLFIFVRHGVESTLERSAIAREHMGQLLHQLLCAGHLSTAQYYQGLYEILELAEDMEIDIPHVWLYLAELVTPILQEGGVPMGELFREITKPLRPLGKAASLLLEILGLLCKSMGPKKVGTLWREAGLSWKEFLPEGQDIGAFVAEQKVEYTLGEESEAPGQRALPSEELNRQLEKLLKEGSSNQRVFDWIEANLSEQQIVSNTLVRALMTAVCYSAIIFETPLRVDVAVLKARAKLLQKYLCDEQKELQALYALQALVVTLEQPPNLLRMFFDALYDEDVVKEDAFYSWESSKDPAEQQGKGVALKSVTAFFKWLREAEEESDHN
Chain of UniProt P10619 (P10619 whole entry, looked up): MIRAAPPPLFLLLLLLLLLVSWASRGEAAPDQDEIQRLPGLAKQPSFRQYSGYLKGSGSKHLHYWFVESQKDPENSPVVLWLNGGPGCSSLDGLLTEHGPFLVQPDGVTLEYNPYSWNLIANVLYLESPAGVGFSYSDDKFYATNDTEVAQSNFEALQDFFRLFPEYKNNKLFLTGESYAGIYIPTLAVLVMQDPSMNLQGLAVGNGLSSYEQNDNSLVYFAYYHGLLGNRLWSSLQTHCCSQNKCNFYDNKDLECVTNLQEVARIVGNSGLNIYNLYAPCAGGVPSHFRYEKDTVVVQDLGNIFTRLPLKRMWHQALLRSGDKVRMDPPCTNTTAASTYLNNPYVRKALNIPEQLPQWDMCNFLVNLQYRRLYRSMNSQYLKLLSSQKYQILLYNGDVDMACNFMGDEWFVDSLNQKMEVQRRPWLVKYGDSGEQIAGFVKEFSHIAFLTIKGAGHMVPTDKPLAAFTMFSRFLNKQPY
Chain of UniProt Q16850 (Q16850 whole entry, looked up): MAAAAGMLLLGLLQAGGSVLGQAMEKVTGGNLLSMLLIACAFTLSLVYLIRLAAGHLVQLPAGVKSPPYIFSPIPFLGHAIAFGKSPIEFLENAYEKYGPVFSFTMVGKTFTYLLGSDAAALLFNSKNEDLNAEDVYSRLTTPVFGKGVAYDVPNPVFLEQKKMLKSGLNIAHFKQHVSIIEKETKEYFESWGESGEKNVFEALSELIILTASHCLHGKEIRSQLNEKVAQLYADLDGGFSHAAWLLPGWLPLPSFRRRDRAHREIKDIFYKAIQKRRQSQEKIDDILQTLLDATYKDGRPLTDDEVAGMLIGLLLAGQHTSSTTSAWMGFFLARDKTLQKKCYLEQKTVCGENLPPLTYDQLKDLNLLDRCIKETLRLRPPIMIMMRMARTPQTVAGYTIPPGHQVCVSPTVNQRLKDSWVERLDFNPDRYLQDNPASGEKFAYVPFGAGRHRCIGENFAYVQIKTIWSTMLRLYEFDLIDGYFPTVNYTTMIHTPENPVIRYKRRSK
Chain of UniProt P13498 (P13498 whole entry, looked up): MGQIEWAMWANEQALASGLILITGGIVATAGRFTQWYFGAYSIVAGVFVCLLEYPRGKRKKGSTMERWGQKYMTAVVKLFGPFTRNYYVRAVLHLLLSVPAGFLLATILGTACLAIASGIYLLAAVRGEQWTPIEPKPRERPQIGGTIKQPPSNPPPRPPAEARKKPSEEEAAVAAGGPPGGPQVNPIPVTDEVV

| Target | log2 fold change (saracatinib) | log2 fold change (sotrastaurin) | log2 fold change (alvocidib) | log2 fold change (Tubastatin A) | log2 fold change [1] | log2 fold change (defactinib) | log2 fold change (rucaparib) | log2 fold change [2] | log2 fold change (encorafenib) | log2 fold change [3] | log2 fold change [4] | log2 fold change (filanesib) | log2 fold change (zotarolimus) | log2 fold change (idasanutlin) | log2 fold change (alisertib) | log2 fold change [5] | log2 fold change (gefitinib) | log2 fold change [6] | log2 fold change (lapatinib) | log2 fold change (pictilisib) |
| --- | --- | --- | --- | --- | --- | --- | --- | --- | --- | --- | --- | --- | --- | --- | --- | --- | --- | --- | --- | --- |
| EIF4G1 isoform 8 (UniProt Q04637) | -0.08 | -0.36 | 0.021 | 0.034 | -0.067 | 0.008 | 0.197 | -0.017 | 0.092 | -0.05 | 0.01 | 0.067 | -0.121 | 0.09 | -0.007 | -0.003 | -0.114 | -0.369 | -0.073 | -0.27 |
| EEF1B2 (UniProt P24534) | -0.091 | -0.061 | -0.009 | 0.017 | 0.06 | -0.064 | 0.041 | -0.013 | 0.07 | -0.046 | 0.033 | 0.031 | 0.035 | 0.007 | 0.023 | 0.03 | 0.024 | -0.061 | -0.029 | 0.014 |
| DPYSL2 (UniProt Q16555) | 0.127 | 0.062 | -0.089 | -0.003 | -0.066 | 0.02 | 0.015 | -0.032 | -0.054 | -0.009 | -0.082 | 0.006 | -0.06 | 0.029 | 0.093 | 0.055 | -0.041 | 0.038 | 0.029 | 0.262 (active) |
| EXOC1 (UniProt Q9NV70) | 0.013 | -0.249 | -0.04 | 0.038 | -0.002 | -0.074 | 0.172 | 0.066 | 0.06 | -0.081 | -0.056 | 0.01 | 0.038 | -0.084 | 0.015 | 0.131 | -0.045 | -0.129 | -0.011 | -0.021 |
| FAAP100 (UniProt Q0VG06) | 0.044 | -0.014 | -0.035 | 0.028 | -0.178 | -0.044 | 0.009 | -0.067 | -0.04 | -0.097 | -0.008 | -0.012 | -0.025 | 0.055 | -0.044 | -0.095 | 0.036 | 0.004 | 0.011 | -0.067 |
| ECPAS (UniProt Q5VYK3) | -0.055 | -0.124 | -0.033 | 0.038 | 0.012 | -0.06 | 0.09 | 0.027 | 0.122 | -0.045 | 0.004 | -0.004 | 0.033 | -0.127 | -0.001 | 0.055 | -0.007 | -0.087 | -0.033 | 0.005 |
| DIAPH1 (UniProt O60610) | -0.104 | -0.276 | 0.132 | 0.086 | 0.044 | -0.039 | 0.219 | 0.125 | 0.215 | -0.12 | 0.008 | 0.083 | 0.081 | 0.04 | -0.099 | -0.06 | 0.046 | -0.193 | 0.075 | 0.006 |
| EGLN1 (UniProt Q9GZT9) | -0.01 | -0.074 | -0.003 | -0.296 (active) | 0.065 | -0.027 | 0.114 | 0.03 | 0.001 | 0.002 | -0.361 (active) | -0.07 | -0.022 | -0.004 | 0.018 | 0.018 | 0.022 | -0.074 | 0.01 | 0.009 |
| CYP51A1 (UniProt Q16850) | -0.072 | -0.029 | 0.027 | -0.024 | 0.065 | 0 | 0.162 | 0.212 | 0.029 | -0.135 | -0.035 | 0.217 | -0.11 | 0.099 | -0.025 | -0.005 | 0.009 | -0.105 | 0.401 (active) | -0.216 |
| DNAAF2 (UniProt Q9NVR5) | 0.048 | 0 | -0.065 | -0.042 | 0.01 | -0.142 | 0.031 | -0.033 | 0.026 | 0.043 | 0.009 | -0.012 | 0.016 | -0.033 | 0.005 | 0.015 | 0.035 | 0.062 | -0.026 | 0.232 |
| FAM3A (UniProt P98173) | 0.038 | 0.001 | -0.027 | 0.045 | 0.065 | -0.035 | 0.017 | 0.075 | 0.118 | -0.041 | -0.057 | -0.022 | 0.005 | 0.007 | 0.044 | -0.021 | 0.04 | 0.066 | 0.067 | 0.055 |
| ECH1 (UniProt Q13011) | -0.037 | 0.727 (active) | 0.053 | 0.519 (active) | 0.122 | -0.023 | -0.012 | -0.031 | -0.035 | -0.024 | -0.008 | -0.215 | -0.05 | -0.134 | 0.033 | 0.045 | -0.032 | 0.02 | -0.011 | 0.033 |
| CYBA (UniProt P13498) | 0.067 | 0.033 | -0.031 | -0.02 | 0.01 | 0.014 | -0.035 | -0.013 | 0.031 | 0.008 | -0.06 | -0.189 | -0.067 | 0.017 | -0.044 | -0.171 | -0.007 | 0.067 | -0.034 | -0.047 |
| DYNC1LI2 (UniProt O43237) | -0.001 | -0.079 | 0.258 | 0.033 | 0.028 | -0.039 | 0.42 | 0.003 | 0.212 | 0.016 | -0.19 | 0.384 | 0.005 | 0.092 | -0.053 | 0.101 | -0.099 | -0.119 | 0.116 | -0.223 |
| CTSA (UniProt P10619) | 0.056 | 0.089 | 0.04 | -0.015 | 0.06 | 0.022 | -0.041 | 0.002 | 0.057 | 0.065 | 0.01 | -0.111 | -0.024 | 0.015 | 0.029 | 0.023 | 0.1 | 0.065 | 0.045 | 0.038 |
